This note sets out measurements from PubChem BioAssay (NCATS).

Results filed as inconclusive are left out. The source made the active and inactive calls. Unless noted, the call rests on the fitted dose curve; in most records, active means well fitted curve in the direction sought with a large enough effect; inconclusive means small, poorly fitted or top-dose-only effect, or another doubt; inactive means no such curve, though single readings can be large; an effect the other way counts as inactive or inconclusive.

A short description of test [1]: qHTS assay for measurement of the activity of small molecule inhibitors on Zika virus induced Caspase-3 activity in human iPSC derived neural progenitor cells (hNPCs) (AID 1224857). Further: nearly all actives have a fitted effect of over 65% in size. Further: potency means the concentration at half of the fitted maximal effect. In outline: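 In medium with heparin 2 ug/ml and cyclopamine 2 uM, hNPCs (350 cells/well) received compound for one hour and then Zika virus at 2 FFU/cell; caspase activity was measured by Caspase-Glo 3/7 luminescence 6 h post-infection.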

Test [2] can be described thus: NS1 protein of Zika virus - qHTS assay to identify small molecule inhibitors in human HEK 293 cells (AID 1347053). Further: series mostly up to about 46 µM; nearly all actives have a fitted effect of over 55% in size. In outline:
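Read-out is a two-antibody TR-FRET for ZIKV NS1, normalized between uninfected cells and infected cells. Compound added 1 h before MR766 infection at MOI 0.5; human HEK 293 cells incubated 24 h, 37 C.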
(Quantitative high-throughput screening tests each substance at several concentrations.)

Test [3] has as its target T1, Tyrosine-protein phosphatase non-receptor type substrate 1 (Homo sapiens) + Leukocyte surface antigen CD47 (Homo sapiens) (UniProt P78324+Q08722). Description: CD47-SIRPalpha protein protein interaction - LANCE assay qHTS validation (AID 1347057; active means well fitted curve in the direction sought with a large enough effect in the signal ratio, with a control signal flat, not every such curve was filed as active; the % refers to the signal ratio; further: series mostly up to about 38 µM). The method in brief:
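Inhibition of soluble CD47/SIRPalpha ectodomain association by titrated compounds, measured as 665/615 nm time-resolved FRET ratio after sequential 30 min room-temperature incubations.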
(TR-FRET usually uses a lanthanide donor and a delayed reading to cut background.)

For test [4], the target named is T1, Tyrosine-protein phosphatase non-receptor type substrate 1 (Homo sapiens) + Leukocyte surface antigen CD47 (Homo sapiens). The test can be described thus: CD47-SIRPalpha protein protein interaction - HTRF assay qHTS validation (AID 1347058; active means well fitted curve in the direction sought with a large enough effect in the signal ratio, not every such curve was filed as active; the % refers to the signal ratio; further: series mostly up to about 38 µM). In outline: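 Soluble extracellular domains (6His-CD47, Avi-tag-biotinylated SIRPalpha) in PBS pH 7.4 with 0.05% IGEPAL CA-630. Compounds were preincubated 30 min at RT with CD47 and anti-His-Eu, then SIRPalpha and SAV-XL665 were added. TR-FRET 665/615 ratio.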

The target is the same in test [5]. The test can be described thus: CD47-SIRPalpha protein protein interaction - Alpha assay qHTS validation (AID 1347059).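 Further: bead proximity luminescence from CD47 binding SIRPalpha after compound preincubation with SIRPalpha.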 The method in brief:
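In PBS (pH 7.4) with 0.05% IGEPAL CA-630, compound is preincubated with biotin-Avi-SIRPalpha ectodomain before His-CD47 ectodomain and affinity beads are added. Light-protected room-temperature incubations; AlphaScreen readout.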

Test [6] can be described thus: P-glycoprotein substrates identified in KB-8-5-11 adenocarcinoma cell line, qHTS therapeutic library screen (AID 1346987). Further: nearly all actives have a fitted effect of over 65% in size. In outline: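 In this qHTS, P-gp-rich KB-8-5-11 cells received library compounds across a concentration range. Viability was quantified by luminescence after 72 h at 37 degree C.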
In test [7] the target is Atrial natriuretic peptide receptor 1 (Homo sapiens) (UniProt P16066). Description: Natriuretic polypeptide receptor (hNpr1) antagonism - Pilot screen (AID 1347049; calls by dose curve;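 further: HEK293 cells with hNpr1 and GloSensor cGMP luciferase stimulated by 0.1 nM hNppA; agonist-evoked cGMP luminescence read 20 min after hNppA addition; series mostly up to about 58 µM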). The method in brief:
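Cells expressing receptor plus cGMP biosensor are seeded and incubated overnight at 37C, then loaded with GloSensor reagent (2% final) at room temperature for 2 h. Library compounds go on for 30 min. A pre-read precedes agonist (hNppA, 0.1 nM final) and a 20-min readout.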

In test [8] the target is Atrial natriuretic peptide receptor 2 (Homo sapiens) (UniProt P20594). Description: Natriuretic polypeptide receptor (hNpr2) antagonism - Pilot subtype selectivity assay (AID 1347050; calls by dose curve). The method in brief: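 Read-out: GloSensor luminescence (CCD imager), baseline vs post-stimulation. HEK293 cells expressing hNpr2; compounds pre-incubated 30-50 min at ambient temperature; hNppC 1 nM final, 20 min.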
Atrial natriuretic peptide receptor 2 (Homo sapiens), sequence (P20594 whole entry, looked up): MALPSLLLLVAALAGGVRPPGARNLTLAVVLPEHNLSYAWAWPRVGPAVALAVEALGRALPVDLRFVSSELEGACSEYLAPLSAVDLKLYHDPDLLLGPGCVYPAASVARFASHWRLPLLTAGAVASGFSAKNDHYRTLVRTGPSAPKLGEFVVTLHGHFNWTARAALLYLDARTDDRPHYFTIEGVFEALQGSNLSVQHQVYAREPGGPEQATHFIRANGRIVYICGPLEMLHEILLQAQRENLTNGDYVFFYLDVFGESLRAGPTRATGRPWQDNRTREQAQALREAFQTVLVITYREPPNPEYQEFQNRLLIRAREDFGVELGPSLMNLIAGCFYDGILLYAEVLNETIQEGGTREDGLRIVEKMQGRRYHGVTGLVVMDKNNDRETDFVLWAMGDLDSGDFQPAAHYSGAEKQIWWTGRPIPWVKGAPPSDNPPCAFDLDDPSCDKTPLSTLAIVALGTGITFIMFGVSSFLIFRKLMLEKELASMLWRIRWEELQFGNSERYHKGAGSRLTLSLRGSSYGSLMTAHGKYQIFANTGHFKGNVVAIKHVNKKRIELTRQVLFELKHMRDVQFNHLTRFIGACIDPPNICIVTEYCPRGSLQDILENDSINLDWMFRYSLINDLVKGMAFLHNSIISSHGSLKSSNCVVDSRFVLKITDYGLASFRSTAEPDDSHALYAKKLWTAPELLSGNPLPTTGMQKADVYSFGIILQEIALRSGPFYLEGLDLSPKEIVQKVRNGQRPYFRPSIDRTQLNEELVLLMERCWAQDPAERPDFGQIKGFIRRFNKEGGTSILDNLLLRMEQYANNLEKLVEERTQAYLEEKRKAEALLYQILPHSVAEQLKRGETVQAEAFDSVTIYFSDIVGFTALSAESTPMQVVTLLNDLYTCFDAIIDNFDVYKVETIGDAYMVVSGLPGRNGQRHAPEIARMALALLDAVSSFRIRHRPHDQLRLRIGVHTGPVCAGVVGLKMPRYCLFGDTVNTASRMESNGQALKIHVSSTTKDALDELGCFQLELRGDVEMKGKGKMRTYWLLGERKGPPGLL

Test [9] concerns the target Parathyroid hormone/parathyroid hormone-related peptide receptor (Homo sapiens) (UniProt Q03431). The test can be described thus: qHTS for PTHR1 Agonists: Optimization Screen against the NCGC LOPAC library (AID 1347079).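 Further: GloSensor cAMP luminescence in HEK-293 GP2 cells expressing human PTHR1 with IBMX.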 In outline:
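Signal increase flags agonism. GP2 cells, derived from HEK-293, express human PTHR1 and a GloSensor cAMP construct.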

Test [10] can be described thus: qHTS assay for measurement of the activity of small molecule inhibitors on Zika virus induced Caspase-3 activity in human astrocytoma cells (AID 1224859). In outline: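 A cell-based luminescent caspase-3/7 assay used SNB-19 cells infected with ZIKV (2 FFU/cell) for 6 h following 1 h compound pretreatment.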
Test [11] can be described thus: qHTS assay to identify small molecule inhibitors of chordoma cells - UCH-1 (AID 1259355). Further: nearly all actives have a fitted effect of over 55% in size. The method in brief: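 A 48hr growth-inhibition format: each drug tested at 15 concentrations together with added auranofin, camptothecin, doxorubicin, rubitecan and topotecan, with cell viability quantified as CellTiter-Glo luminescence.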
Test [12] can be described thus: qHTS assay to identify small molecule inhibitors of chordoma cells - UCH-2 (AID 1259356). Further: series mostly up to about 46 µM.
The nature of test [13]: Natriuretic polypeptide receptor (hNpr1) antagonism - Pilot counterscreen GloSensor control cell line (AID 1347045; calls by dose curve; further: series mostly up to about 38 µM). In outline:
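HEK293 cGMP-sensor cells; 2% GloSensor reagent 2 h RT; LOPAC compounds in 1:5 titrations 30-50 min; 50 uM SNP 20 min; luminescence pre-read and post-read.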
(In general: A counterscreen serves to expose hits that act by an unwanted route or on another target.)

A short description of test [14]: qHTS of pediatric cancer cell lines to identify multiple opportunities for drug repurposing: Primary screen for TC32 cells (AID 1347089). Further: nearly all actives have a fitted effect of over 60% in size. In outline:
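TC32 cells, 500-1,000/well in growth medium, compound-treated 48 h at 37 °C; viability from CellTiter-Glo luminescence. Primary screen: MIPE 11-point (0.78 nM–46 µM final), NPC 8-point (0.59 nM–46 µM final); confirmatory at 11-point dilutions.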

The nature of test [15]: qHTS of pediatric cancer cell lines to identify multiple opportunities for drug repurposing: Primary screen for DAOY cells (AID 1347090). Further: series mostly up to about 46 µM; nearly all actives have a fitted effect of over 55% in size. In outline:
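Eight- or eleven-point concentration series, 48 h treatment at 37 degrees C in growth media; readout CellTiter-Glo luminescence. Potency and efficacy were taken from the concentration-response curves.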

T1 sequence (P78324 whole entry, looked up, the tested form may be a part): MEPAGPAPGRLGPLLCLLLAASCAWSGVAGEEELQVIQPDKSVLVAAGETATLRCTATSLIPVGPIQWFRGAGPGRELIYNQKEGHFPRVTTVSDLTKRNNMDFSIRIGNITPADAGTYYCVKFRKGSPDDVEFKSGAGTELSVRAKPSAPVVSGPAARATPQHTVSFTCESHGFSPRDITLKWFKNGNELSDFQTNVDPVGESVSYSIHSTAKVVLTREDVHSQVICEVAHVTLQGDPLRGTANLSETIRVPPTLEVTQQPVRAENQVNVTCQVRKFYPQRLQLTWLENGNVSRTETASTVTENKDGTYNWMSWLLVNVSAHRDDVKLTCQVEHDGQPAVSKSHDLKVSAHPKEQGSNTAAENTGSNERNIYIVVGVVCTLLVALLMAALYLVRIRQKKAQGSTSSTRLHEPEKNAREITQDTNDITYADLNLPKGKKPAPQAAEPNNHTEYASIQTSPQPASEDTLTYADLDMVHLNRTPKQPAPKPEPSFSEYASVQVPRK
T1 sequence (Q08722 whole entry, looked up, the tested form may be a part): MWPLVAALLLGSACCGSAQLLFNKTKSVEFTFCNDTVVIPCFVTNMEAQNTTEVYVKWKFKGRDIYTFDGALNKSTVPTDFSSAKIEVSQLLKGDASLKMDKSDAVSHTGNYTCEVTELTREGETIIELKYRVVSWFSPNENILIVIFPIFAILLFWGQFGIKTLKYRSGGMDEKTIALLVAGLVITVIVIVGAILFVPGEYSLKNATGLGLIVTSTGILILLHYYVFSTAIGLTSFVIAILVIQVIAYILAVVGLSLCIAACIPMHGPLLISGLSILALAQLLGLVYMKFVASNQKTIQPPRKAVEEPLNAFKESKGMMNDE
Atrial natriuretic peptide receptor 1 (Homo sapiens), sequence (P16066 whole entry, looked up): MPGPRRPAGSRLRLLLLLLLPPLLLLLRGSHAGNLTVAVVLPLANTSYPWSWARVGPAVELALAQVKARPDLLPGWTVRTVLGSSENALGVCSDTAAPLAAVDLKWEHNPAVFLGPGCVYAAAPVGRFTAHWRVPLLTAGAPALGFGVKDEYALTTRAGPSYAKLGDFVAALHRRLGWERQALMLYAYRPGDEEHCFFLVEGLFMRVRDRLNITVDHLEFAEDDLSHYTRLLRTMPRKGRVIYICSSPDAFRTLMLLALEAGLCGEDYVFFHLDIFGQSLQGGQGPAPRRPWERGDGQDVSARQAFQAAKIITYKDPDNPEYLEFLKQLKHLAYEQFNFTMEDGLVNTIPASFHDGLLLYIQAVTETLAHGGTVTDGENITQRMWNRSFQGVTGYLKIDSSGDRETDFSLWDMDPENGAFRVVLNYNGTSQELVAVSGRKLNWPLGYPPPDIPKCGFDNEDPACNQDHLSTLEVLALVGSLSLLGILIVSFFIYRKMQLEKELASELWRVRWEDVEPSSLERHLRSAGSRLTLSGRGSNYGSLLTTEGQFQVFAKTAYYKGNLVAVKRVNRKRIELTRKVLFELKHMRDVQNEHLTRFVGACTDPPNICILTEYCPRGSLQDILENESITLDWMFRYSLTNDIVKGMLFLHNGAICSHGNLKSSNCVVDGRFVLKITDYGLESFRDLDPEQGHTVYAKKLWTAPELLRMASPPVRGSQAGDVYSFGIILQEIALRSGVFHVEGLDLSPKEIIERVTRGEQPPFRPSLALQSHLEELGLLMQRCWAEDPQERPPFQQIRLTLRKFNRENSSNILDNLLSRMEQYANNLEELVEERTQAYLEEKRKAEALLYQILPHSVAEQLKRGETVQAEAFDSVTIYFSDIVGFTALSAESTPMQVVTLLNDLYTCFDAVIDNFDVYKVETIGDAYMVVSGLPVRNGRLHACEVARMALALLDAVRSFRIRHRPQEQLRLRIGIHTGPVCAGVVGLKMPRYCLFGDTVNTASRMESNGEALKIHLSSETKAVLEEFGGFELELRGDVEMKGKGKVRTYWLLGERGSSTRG
Parathyroid hormone/parathyroid hormone-related peptide receptor (Homo sapiens), sequence (Q03431 whole entry, looked up): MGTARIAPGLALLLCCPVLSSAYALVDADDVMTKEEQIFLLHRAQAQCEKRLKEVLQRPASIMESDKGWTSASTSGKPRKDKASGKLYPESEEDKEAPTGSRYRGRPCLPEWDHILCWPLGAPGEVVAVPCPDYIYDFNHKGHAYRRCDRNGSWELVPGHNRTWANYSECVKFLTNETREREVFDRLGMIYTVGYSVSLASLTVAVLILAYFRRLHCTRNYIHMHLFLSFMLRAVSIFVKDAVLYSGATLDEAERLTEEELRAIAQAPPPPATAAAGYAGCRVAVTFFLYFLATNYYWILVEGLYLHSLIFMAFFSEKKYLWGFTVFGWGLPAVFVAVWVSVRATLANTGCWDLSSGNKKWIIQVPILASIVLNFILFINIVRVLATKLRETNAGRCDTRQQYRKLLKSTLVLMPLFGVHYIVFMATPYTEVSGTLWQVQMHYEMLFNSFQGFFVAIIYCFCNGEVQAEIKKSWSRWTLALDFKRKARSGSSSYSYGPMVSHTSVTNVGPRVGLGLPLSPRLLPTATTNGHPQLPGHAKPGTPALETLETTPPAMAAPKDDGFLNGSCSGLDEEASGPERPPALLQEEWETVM

As to `CC(C)c1cccc(C(C)C)c1N1C(=O)c2ccc(O)cc2C1=O`, the Potency entry in test [1], in test [2], in [3] and in test [5] was “inactive” each time. Moreover, the outcome in test [4] was inactive.
As to `O=C(Nc1ccc2c(c1)CCN(Cc1ncn[nH]1)C2)c1ccccc1-c1ccc(C(F)(F)F)cc1`, the Potency result in test [1], in test [6], in test [2], in [3] and in [5] was “inactive” each time. Besides, the result in test [4] was inactive.
Regarding `COCCOc1cc2nc[nH]c(=O)c2cc1OCCOC`, the Potency result in test [1], in test [2], in test [3] and in test [5] was “inactive” throughout. The result in [4] was inactive.
In the case of `Fc1ccc2[nH]c(CN3CCN(c4ccccn4)CC3)cc2c1`, the Potency entry in test [1], in test [2], in test [3] and in [5] was “inactive” in each case. Also, the outcome in test [4] was inactive.
Turning to `CCNc1nc2c(ncn2[C@H]2C[C@H](O)[C@@H](CO)O2)c(=O)[nH]1`, the Potency result in test [1], in test [6], in test [3] and in [5] was “inactive” throughout. The result in [4] was inactive.
Turning to `CN(CCCOc1ccc(Cc2ccccc2)cc1)CCC(=O)O`, the Potency entry in test [1], in [6], in test [3] and in test [5] was “inactive” each time. Also, the result in test [4] was inactive.
As to `CS(=O)(=O)c1ccc(-n2nc(C(F)(F)F)cc2-c2ccc(F)cc2)cc1`, the Potency entry in test [1], in test [2], in test [3] and in test [5] was “inactive” in each case. The result in test [4] was inactive.
Turning to `O=C1NCc2c1c1c3ccccc3[nH]c1c1[nH]c3ccccc3c21`, the Potency entry in test [1], in [2], in test [3] and in test [5] was “inactive” throughout. Also, the result in [4] was inactive.
Take `O=C1NC(=O)/C(=C/c2ccc(-c3ccc(F)cc3O)o2)S1`: the Potency in [1] is 10 µM (active). In addition, the Potency entry in test [7], in test [8], in [2], in test [3], in test [5] and in test [9] was “inactive” each time. Also, in [4], the result was inactive.
As for `CO[C@H]1O[C@@H]2O[C@]3(C)CC[C@@H]4[C@@H](C)CC[C@H]([C@H]1C)[C@]24OO3`, the Potency entry in [1], in test [2], in [3] and in [5] was “inactive” in each case. For the same compound, the outcome in [4] was inactive.
As to `COc1ccc(/C=C/c2nc(NCCCN(C)C)c3ccccc3n2)cc1`, the Potency entry in test [1] and in [5] was “inactive” each time.
On to `CCC1C(=O)OCC1Cc1cncn1C` (stereo not drawn), for which the Potency entry in [10], in test [11], in test [12], in test [6], in [13] and in [7] was “inactive” in each case. Besides, the Potency entry in test [8], in test [3], in test [5], in test [9], in test [14] and in test [15] was “inactive” in each case. Further, in test [4], the result was inactive.
For `CNC(=O)c1c(I)c(NC(=O)CCCCC(=O)Nc2c(I)c(C(=O)O)c(I)c(C(=O)NC)c2I)c(I)c(C(=O)O)c1I`, the Potency entry in test [1], in test [2], in test [14] and in test [15] was “inactive” in each case.
Regarding `C/C(=N\O)c1ccc(OCC(=O)N2CCCCC2)cc1`, the Potency in test [1] was 15.8 µM (active). Besides, the Potency entry in test [2], in [14] and in test [15] was “inactive” throughout.
Take `c1ccc(CCNc2nc(-c3ccccc3)cs2)cc1`: the Potency result in test [1] and in [14] was “inactive” each time.
Take `Nc1ccn([C@H]2O[C@H](CO)[C@@H](O)C2(F)F)c(=O)n1`: the Potency entry in test [1], in test [3] and in [5] was “inactive” throughout. Besides, the outcome in test [4] was inactive.
